Experimental data published in PubChem BioAssay (EPA / NIEHS).
Records with an inconclusive call do not appear. Calls of active or inactive are those of the source. How the source made its calls, unless noted: active means hit-call score of the fitted dose curve at least 0.9, where 1 is the maximum; inactive means score below 0.9.

Tests used:
[1] = ACEA_ER_AUC_viability: ACEA Biosciences xCELLigence Real-Time Cell Analysis on Estrogen Receptor Agonism for Viability (AID 2283782; active means hit-call score of the fitted dose curve at least 0.9, where 1 is the maximum;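 further: continuous compound exposure with impedance area under curve over 80 h; hit means loss of impedance signal meaning reduced cell growth or viability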)
Method in brief: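 T47D cells preconditioned in phenol red-free RPMI with charcoal-stripped FBS, then dosed with 8-point 1:4 series from 100 uM (up to 0.5% DMSO). Impedance monitored up to ~80 h; area-under-curve loss versus DMSO taken as viability.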

[2] = CCTE_Harrill_HTTr_Viability_MCF7: CCTE's 6-hour Cell Viability Assessment for the High-Throughput Transcriptomics (HTTr) Platform, in MCF-7 cells cultured in DMEM + 10% fetal bovine serum, Harrill Lab (AID 2284010)
Method in brief: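 Cells were dosed with chemicals in an eight-point dilution series, imaged 6 hours later for propidium iodide uptake, and the endpoint was analyzed by bidirectional fitting against DMSO as negative control.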

[3] = CCTE_Harrill_HTTr_Apoptosis_MCF7: CCTE's 6-hour Apoptosis Assessment for the High-Throughput Transcriptomics (HTTr) Platform, in MCF-7 cells cultured in DMEM + 10% fetal bovine serum, Harrill Lab (AID 2284011)
Method in brief: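 Read-out: CellEvent Caspase 3/7 Green signal by high content imaging, gain-of-signal indicating apoptosis. MCF-7 cells, DMEM + 10% FBS, eight-point dilution series, 6 h exposure. Curves fitted bidirectionally relative to DMSO negative control.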

[4] = CCTE_Harrill_HTTr_CellCount_MCF7: CCTE's Cell Proliferation Assessment for the High-Throughput Transcriptomics (HTTr) Platform, Harrill Lab (AID 2284012; active means hit-call score of the fitted dose curve at least 0.9, where 1 is the maximum;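 further: count of Hoechst-stained nuclei per well by high-content imaging in MCF-7 cells; cells exposed to compound for six hours; intended direction is loss of nuclei count meaning fewer cells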)
Method in brief: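 Chemicals in eight-point dilution series are added to MCF-7 cells for six hours, nuclei are stained with Hoechst and imaged, and per-well nuclei counts are fitted in both directions relative to DMSO controls.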

[5] = CCTE_Shafer_MEA_dev_firing_rate_mean: CCTE's Neural Network Formation Assay for Mean Firing Rate, Shafer Lab (AID 2284031)
Method in brief: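 Rat primary cortical neurons were seeded on multielectrode arrays and treated from plating through day 12, with redosing at each feed. Spontaneous spiking was recorded four times; mean firing rate AUC was fitted downward against DMSO.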

[6] = CCTE_Shafer_MEA_dev_per_burst_spike_percent: CCTE's Neural Network Formation Assay for Percent of Spikes in a Burst, Shafer Lab (AID 2284032);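 further: fitted as a decrease in burst spike percentage below DMSO baseline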
Method in brief: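 Rat primary cortical neurons on 16-electrode MEA wells, dosed from plating day 0 for 12 days with renewal on DIV 5 and 9; spikes-in-bursts percentage averaged over bursting electrodes, collapsed as AUC across days 5, 7, 9, 12; loss direction versus DMSO.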

[7] = CCTE_Shafer_MEA_dev_active_electrodes_number: CCTE's Neural Network Formation Assay for Number of Active Electrodes, Shafer Lab (AID 2284040; active means hit-call score of the fitted dose curve at least 0.9, where 1 is the maximum)
Method in brief: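 Primary rat cortical neurons on 16-electrode MEA wells, exposed from day 0 through day 12 with compound renewed at DIV 5 and 9 feeds. Active electrodes (mean firing ≥5 spikes/min) counted at DIV 5, 7, 9, 12; trapezoidal AUC across days, loss-of-signal versus DMSO.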

[8] = CCTE_Shafer_MEA_dev_burst_rate: CCTE's Neural Network Formation Assay for Burst Rate, Shafer Lab (AID 2284042)
Method in brief: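 Cells plated, treated day 0; recorded DIV 5, 7, 9, 12; fed and re-treated DIV 5, 9. Endpoint: bursts per recording time, active-electrode well mean, trapezoidal AUC, fitted in decreasing direction against DMSO baseline.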

[9] = CCTE_Shafer_MEA_dev_bursting_electrodes_number: CCTE's Neural Network Formation Assay for Number of Bursting Electrodes, Shafer Lab (AID 2284043; active means hit-call score of the fitted dose curve at least 0.9, where 1 is the maximum;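 further: potency is for loss of bursting electrodes relative to DMSO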)
Method in brief: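 Primary rat cortical neurons plated on 16-electrode MEA wells, exposed from day 0 with compound renewed at DIV 5 and 9. Electrodes bursting ≥1 burst per 2 min counted on days 5, 7, 9 and 12; trapezoidal AUC across days, fitted for loss versus DMSO.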

[10] = CCTE_Shafer_MEA_dev_per_burst_interspike_interval: CCTE's Neural Network Formation Assay for Burst Interspike Interval, Shafer Lab (AID 2284044);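 further: potency for a decrease of within-burst interspike interval below DMSO level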
Method in brief: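 Readout is the average time between spikes inside single-electrode bursts, taken as a well mean across bursting electrodes. Cortical neurons from rat developed networks on MEA plates under continuous 12-day exposure; recordings on days 5, 7, 9 and 12 were integrated by trapezoidal AUC.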

[11] = CCTE_Shafer_MEA_dev_burst_duration_mean: CCTE's Neural Network Formation Assay for Mean Burst Duration, Shafer Lab (AID 2284045)
Method in brief: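 Primary rat cortical neurons on 48-well 16-electrode MEA plates, exposed from day 0 with renewal at DIV 5 and 9; spontaneous activity recorded on days 5, 7, 9, 12. Well-mean burst duration across bursting electrodes, collapsed as trapezoidal AUC; DMSO baseline.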

[12] = CCTE_Shafer_MEA_dev_interburst_interval_mean: CCTE's Neural Network Formation Assay for Mean Interburst Interval, Shafer Lab (AID 2284046);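 further: well-mean interburst interval of bursting electrodes as AUC over four recording days; curve fitted for decrease in interburst interval relative to DMSO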
Method in brief: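 Developing rat cortical networks on 48-well MEAs receive compound from the day of plating. Burst intervals from each active electrode are averaged per well, and AUC over the recording days is fitted in the negative direction against DMSO.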

[13] = CCTE_Shafer_MEA_dev_inter_network_spike_interval_mean: CCTE's Neural Network Formation Assay for Mean Inter-network Spike Interval, Shafer Lab (AID 2284047)
Method in brief: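 Rat cortical cultures, 1.5 x 10^5 cells/well on 48-well MEA plates; continuous exposure days 0–12, medium and compound refreshed DIV 5, 9. Mean time between consecutive network-spike peaks; AUC across DIV 5/7/9/12; DMSO baseline, negative fitting direction.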

[14] = CCTE_Shafer_MEA_dev_network_spike_number: CCTE's Neural Network Formation Assay for Number of Network Spikes, Shafer Lab (AID 2284048)
Method in brief: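 Primary rat cortical neurons on PEI/laminin 48-well MEA plates, dosed from plating day 0 for 12 days, renewed at DIV 5 and 9. Network spike counts recorded DIV 5, 7, 9, 12, collapsed as trapezoidal AUC; DMSO baseline.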

[15] = CCTE_Shafer_MEA_dev_network_spike_peak: CCTE's Neural Network Formation Assay for Mean Number of Electrodes in Network Spike, Shafer Lab (AID 2284049);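 further: fitted for loss of signal meaning fewer electrodes in network spikes than DMSO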
Method in brief: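 Network-spike peak electrode count from recordings on days 5, 7, 9 and 12 was combined as trapezoidal area under the curve. Rat cortical cultures were treated continuously from plating, with compound renewed at each feed (DIV 5, 9); fits versus DMSO.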

[16] = CCTE_Shafer_MEA_dev_spike_duration_mean: CCTE's Neural Network Formation Assay for Mean Spike Duration, Shafer Lab (AID 2284051);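 further: mean network spike duration pooled as area under curve over DIV 5 to 12 recordings; potency for a decrease in mean network spike duration versus DMSO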
Method in brief: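 Readout is the average length of network spikes, clustered firing across electrodes, summed over DIV 5, 7, 9 and 12 as area under the curve. Neurons from rat cortex developed networks on MEA plates under continuous 12-day exposure.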

[17] = CCTE_Shafer_MEA_dev_network_spike_duration_std: CCTE's Neural Network Formation Assay for Standard Deviation of Network Spike Duration, Shafer Lab (AID 2284052);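 further: area under curve of spike duration SD across recording days 5 to 12; hits are decreases in network spike duration SD versus DMSO vehicle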
Method in brief: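 Read-out is the trapezoidal area-under-the-curve across recordings made on days 5, 7, 9 and 12, fitted in the negative direction against DMSO baseline. Neurons were primary rat cortical cells treated from day 0, with treatment renewed at each feed.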

[18] = CCTE_Shafer_MEA_dev_per_network_spike_spike_number_mean: CCTE's Neural Network Formation Assay for Mean Number of Spikes in a Network Spike, Shafer Lab (AID 2284053)
Method in brief: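 Continuous twelve-day exposure of developing rat cortical networks grown over 16 microelectrodes per well; spontaneous firing is captured at four time points, and the per-network-spike spike number is integrated over development by trapezoidal AUC.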

[19] = CCTE_Shafer_MEA_dev_per_network_spike_spike_percent: CCTE's Neural Network Formation Assay for Percent of Spikes in a Network Spike, Shafer Lab (AID 2284054)
Method in brief: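 Rat primary cortical neurons were grown on 48-well MEA plates (16 electrodes/well), exposed from plating day 0 through day 12, with treatment renewed on DIV 5 and 9. Percent of spikes within 0.05 s network-spike peaks was measured, summarised as AUC across days 5, 7, 9, 12.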

[20] = CCTE_Shafer_MEA_dev_LDH: CCTE's Lactate Dehydrogenase Assay for Cytotoxicity in the Neural Network Formation Assay, Shafer Lab (AID 2284068; active means hit-call score of the fitted dose curve at least 0.9, where 1 is the maximum;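 further: exposure for twelve days from plating with re-dosing on DIV 5 and 9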)
Method in brief: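 Cytotoxicity companion to network-formation recordings: rat cortical neurons received compound over 12 days of development, re-dosed at DIV 5 and 9 feeds. Viability was inferred from LDH enzyme activity relative to DMSO.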

[21] = CCTE_Shafer_MEA_dev_mutual_information_norm: CCTE's Neural Network Formation Assay for Mutual Information Normalization, Shafer Lab (AID 2284091)
Method in brief: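 Primary rat cortical neurons on PEI-coated 48-well MEA plates, 1.5 x 10^5 cells/well, exposed from day 0 through day 12 with re-dosing at DIV 5 and 9. Mutual information between electrodes recorded days 5, 7, 9, 12; trapezoidal AUC, loss-of-signal fit versus DMSO.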

[22] = CCTE_Shafer_MEA_dev_correlation_coefficient_mean: CCTE's Neural Network Formation Assay for Mean Correlation Coefficient, Shafer Lab (AID 2284093);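 further: well mean pairwise spike train correlation integrated as AUC over recording days 5 to 12; potency fitted for loss of correlation relative to DMSO vehicle wells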
Method in brief: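 Read-out: well-mean correlation coefficient of spike trains between electrode pairs, collapsed over four recording days as trapezoidal area-under-the-curve. Developing rat cortical neuron networks grown on MEAs received test chemical continuously from plating.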

[23] = TAMU_PeakParms_SingleDonor1434_Chronotropy: Texas A&M University (TAMU) 1.5-hr Human Induced Pluripotent Stem Cell (iPSC)-derived Cardiomyocytes Calcium (Ca+2) Flux Assay for Cardiotoxicity: Chronotropy (changes in peak frequency) (AID 2284217); details: actives raise or lower the signal
Method in brief: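 Beat frequency of single-donor iPSC cardiomyocytes was recorded through a calcium-sensitive dye 1.5 hours after exposure to four concentrations up to 100 uM. An EC05 point of departure was derived.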

[24] = TAMU_PeakParms_SingleDonor1434_Asystole: Texas A&M University (TAMU) 1.5-hr Human Induced Pluripotent Stem Cell (iPSC)-derived Cardiomyocytes Calcium (Ca+2) Flux Assay for Cardiotoxicity: Asystole (quiescence of beating) (AID 2284328; active means hit-call score of the fitted dose curve at least 0.9, where 1 is the maximum)
Method in brief: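 Donor 1434 iPSC-cardiomyocytes exposed 90 min at 37C, 5% CO2, to 0.2, 1, 10 and 100 uM in 0.5% DMSO. Ca2+ dye fluorescence gave average peak frequency; POD is EC95, a 95% beat-rate drop versus controls.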

For `CN(C)CCCNCCC#N`, the outcome [1] was “inactive”.

In the case of `c1ccc2cc3c4ccccc4c4ccccc4c3cc2c1`, the outcome [2] was “inactive”, the outcome [3] was “inactive” and the outcome [4] was “inactive”. For the same molecule, the outcome [5] was “inactive”, the AC50 [6] was 1970 nM (active) and the outcome [7] was “inactive”. For the same molecule, the outcome [8] was “inactive”, the AC50 [9] was 3010 nM (active) and the AC50 [10] was 1970 nM (active). For the same molecule, the outcome [11] was “inactive”, the outcome [12] was “inactive” and the outcome [13] was “inactive”. For the same molecule, the outcome [14] was “inactive”, the AC50 [15] was 1980 nM (active) and the AC50 [16] was 2970 nM (active). For the same molecule, the outcome [17] was “inactive”, the outcome [18] was “inactive” and the AC50 [19] was 3230 nM (active). For the same molecule, the AC50 [20] was 2330 nM (active), the outcome [21] was “inactive” and the AC50 [22] was 3220 nM (active). The AC50 [23] was 710 nM (active) and the outcome [24] was “inactive”.
